The text below walks through data of PubChem BioAssay AID623911 (Vanderbilt High Throughput Screening Facility, 2012).

Among all 2,100 compounds or so, about 770 (37%) were called active. This is one part of the list. Unmarked numbers belong to inactive results.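 The calls were made as follows: active = by-eye trace score of 1 for enhancers or -1 for inhibitors, so actives lie on both sides (some results past the limit were not filed as active); inactive = score 0, or 3 fluorescent, or 4 baseline rise.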

Sequence of G protein-activated inward rectifier potassium channel 2 (Homo sapiens) + G protein-activated inward rectifier potassium channel 1 (Homo sapiens) (P48051 whole entry, looked up): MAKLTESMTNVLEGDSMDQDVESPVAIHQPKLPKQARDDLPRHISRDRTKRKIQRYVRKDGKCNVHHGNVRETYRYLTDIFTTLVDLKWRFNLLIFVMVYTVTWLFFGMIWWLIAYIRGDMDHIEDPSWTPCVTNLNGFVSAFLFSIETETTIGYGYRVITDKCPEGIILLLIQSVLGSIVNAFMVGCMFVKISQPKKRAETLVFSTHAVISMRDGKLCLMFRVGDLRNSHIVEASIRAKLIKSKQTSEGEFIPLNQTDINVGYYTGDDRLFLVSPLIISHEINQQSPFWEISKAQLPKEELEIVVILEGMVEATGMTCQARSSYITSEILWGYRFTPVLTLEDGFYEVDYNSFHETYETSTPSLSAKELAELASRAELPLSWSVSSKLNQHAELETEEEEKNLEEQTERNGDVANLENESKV
Sequence of G protein-activated inward rectifier potassium channel 2 (Homo sapiens) + G protein-activated inward rectifier potassium channel 1 (Homo sapiens) (P48549 whole entry, looked up): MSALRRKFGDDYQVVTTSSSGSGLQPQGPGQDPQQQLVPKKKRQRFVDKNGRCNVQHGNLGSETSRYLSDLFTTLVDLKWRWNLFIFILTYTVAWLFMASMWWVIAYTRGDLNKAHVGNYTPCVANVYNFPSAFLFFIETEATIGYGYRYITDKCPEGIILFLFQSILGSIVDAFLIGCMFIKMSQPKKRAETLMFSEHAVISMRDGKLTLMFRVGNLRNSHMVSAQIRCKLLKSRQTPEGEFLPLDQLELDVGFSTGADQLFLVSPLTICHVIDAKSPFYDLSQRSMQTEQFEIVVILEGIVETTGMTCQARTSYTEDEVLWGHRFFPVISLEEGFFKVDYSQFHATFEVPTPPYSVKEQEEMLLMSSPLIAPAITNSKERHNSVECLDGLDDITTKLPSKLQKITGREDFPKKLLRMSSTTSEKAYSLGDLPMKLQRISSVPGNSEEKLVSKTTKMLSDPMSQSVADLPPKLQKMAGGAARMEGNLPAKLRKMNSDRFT

The test addresses G protein-activated inward rectifier potassium channel 2 (Homo sapiens) + G protein-activated inward rectifier potassium channel 1 (Homo sapiens) (UniProt P48051+P48549). Kind of test: GIRK1/2 thallium flux modulators, retest, confirmation, cell-based, HEK293 rmGlu8/hGIRK1/2, FluoZin-2 (AID 623911). The following applies: HEK293 rmGlu8/hGIRK1/2, thallium flux FluoZin-2; actives lie on both sides; glutamate co-added at its EC20 level.
Turning to `CCOC(=O)C(C)Sc1nc2c(cnn2-c2ccc(C)cc2)c(=O)[nH]1` (stereo unspecified), the manual score was 0.
On to `O=C(Nc1ccc(O)c(-c2nc3ccccc3s2)c1)C1=COCCO1`, for which the manual score was 0.
In the case of `CCc1ccc(CNCCNCC(C)O)cc1` (stereo unspecified) it was 1 (active); in that of `O=C(Cn1nc(Cc2ccncc2)c2ccccc2c1=O)N1CCN(C(=O)c2ccco2)CC1`, 0.
In the case of `O=C(Nc1ccc2c(c1)OCCO2)NC12CC3CC(CC(C3)C1)C2` it was 1 (active); in that of `Cc1ccc(C2CC2C(=O)NNC(=S)Nc2ccc(Cl)cc2)cc1` (stereo unspecified), 0; in that of `COc1ccc2[nH]c(C)c(C(=O)CN3CC(C)OC(C)C3)c2c1` (stereo unspecified), 0.
In the case of `COc1cc(NC(=O)c2ccc(C)cc2)c(OC)cc1NC(=O)CN1CCCCC1` it was 0; in that of `CN1CCN(c2ccccc2NS(=O)(=O)c2ccc3c(c2)CCN3C(=O)C2CCC2)CC1`, -1 (active).
As for `CN1/C(=C\C=C2/C(=O)Oc3ccccc3C2=O)C(C)(C)c2ccccc21`, the manual score is 3.
In the case of `CCc1ccc(/C=c2\s/c(=C\C(=O)C(C)(C)C)[nH]c2=O)cc1` it was 0.
In the case of `Cc1cc(C)n(-c2nnc(C)n2/N=C/c2ccccc2OCc2ccccc2Cl)n1` it was -1 (active).
For `CC(C)(C)c1ccc(-c2n[nH]c(=S)n2C2CCCC2)cc1`, the manual score was 0.
In the case of `C=COCCNC(=O)Nc1ccc(Cl)c(Cl)c1` it was 0.5.
As for `CCc1nc(SCC(=O)N2CC(=O)Nc3ccccc32)c2c(C)c(C)sc2n1`, the figure is 1 (active); as for `Cc1cc(C)nc(N2CCCC(C(=O)NCCc3ccc(F)cc3)C2)n1` (stereo unspecified), 0; as for `CC(C)n1c(NCc2c[nH]c3ccccc23)nc2ccccc21`, -1 (active).
In the case of `CCCOC(=O)c1ccc(NC(=O)c2ccoc2C)cc1` it was 0.5; in that of `Fc1ccc(-c2nnc3ccc(N4CCc5ccccc5C4)nn23)cc1`, 0; in that of `CC(C)C(=O)NC(=S)N(Cc1ccccc1)Cc1ccccc1`, 1 (active).
For `Cn1c(N2CCCC2)nc2c1c(=O)n(Cc1ccc(Cl)cc1)c(=O)n2C`, the manual score is -0.5.
Take `Cc1ccc(C)c(Nc2c([N+](=O)[O-])cc(C(=O)N3CC(=O)Nc4ccccc43)cc2[N+](=O)[O-])c1`: the manual score was 0.
As for `CCN(CC)c1cnn(C/C(=N\OC)c2ccc(Cl)cc2)c(=O)c1Br`, the figure is -1 (active); as for `O=C(C1CCN(c2ncnc3c2sc2cccc(F)c23)CC1)N1CCOCC1`, 0.
As for `COc1ccc(Br)cc1CNC(=O)Nc1cccs1`, the figure is 1 (active); as for `CNC(=S)N/N=C/c1ccc(C(C)C)cc1`, 0; as for `CCOC(=O)Cc1csc(NC(=S)NC(=O)c2ccc(C)cc2)n1`, 1 (active).
In the case of `COC(=O)c1c(NC(=O)Cc2cccs2)sc(C(=O)NC2CCCCC2)c1C` it was 0.
For the compound `Cc1c(C(=O)O)sc2nc3n(c(=O)c12)CCC(C)CC3` (stereo unspecified), the manual score is 0.
Take `S=C(NN=C1CCCCCC1)Nc1ccc(Cl)cc1`: the manual score was 0.5.
As for `CCc1ccc(C2=NN(c3ccc(S(N)(=O)=O)cc3)C(c3ccc(F)cc3)C2)cc1` (stereo unspecified), the figure is 0.
In the case of `Cc1ccc(/C=N/NC(=S)N2CCOCC2)cc1` it was 1 (active); in that of `Cn1c2ccccc2c2cc(C(=O)NNS(=O)(=O)c3ccc(F)cc3)sc21`, 0.
With `CCn1c(-c2cc(-c3cccc(OC)c3)nc3ccccc23)n[nH]c1=S`, the manual score was 0.
In the case of `Nc1c(C(O)(C(F)(F)F)C(F)(F)F)ccc2ccccc12` it was 0; in that of `C=CCN1CCN(C(c2ccc(Cl)cc2)c2nnnn2CCc2ccc(OC)c(OC)c2)CC1` (stereo unspecified), -1 (active); in that of `CC1=NN(/C(=N\c2nnc(C)s2)Nc2ccccc2)[C@H](c2cccc3ccccc23)S1`, 0.
In the case of `CC(C)=CCC(C)(C)CNC(=O)NC1CCCCC1` it was 1 (active); in that of `S=C(NN=C(C1CC1)C1CC1)Nc1ccccc1`, 0; in that of `O=C(O)c1oc2ccccc2c1CSc1ccccn1`, 0.
Consider `Cc1[nH]n(-c2ccccc2)c(=O)c1/C=N/c1ccccn1`, for which the manual score is 0.
In the case of `S=C(NCCc1ccccc1)Nc1ccc(Cl)cc1Cl` it was -0.5; in that of `COc1ccc2nc3oc(C(=O)Nc4ccc(OC)c(OC)c4)cc3cc2c1`, 0.
As for `S=C(Nc1ccccc1Cl)Nc1ccc(Cl)cc1Cl`, the figure is 1 (active).
With `CCCc1nc2scc(-c3ccccc3)c2c(=O)n1N`, the manual score is 0.
As for `CCN1CCN(CCCOc2ccc(-c3ccccc3)cc2)CC1`, the figure is -1 (active); as for `COc1ccccc1/C=C/C=N\N1CCN(Cc2ccccc2Cl)CC1`, 0.
As for `COc1cc(/C=C2\S/C(=N/S(=O)(=O)c3ccc(C)cc3)NC2=O)c([N+](=O)[O-])cc1OC`, the figure is 0; as for `CCn1c(SCc2ccc(Cl)cc2)nnc1-c1ccccc1`, 0.
As for `O=C1CS/C(=N\C(=O)N2c3ccccc3Sc3ccccc32)N1`, the figure is 0; as for `CC(C)Oc1cccc(C(=O)NC(=S)N2CCN(c3ccc(C(F)(F)F)cc3[N+](=O)[O-])CC2)c1`, 1 (active).
Regarding `Cc1cc(C)c2nc(SC(C)C(=O)NCC(=O)Nc3ccc(F)c(F)c3F)cc(C)c2c1` (stereo unspecified), the manual score is 0.
As to `CCOc1ccccc1C1CC(=O)NC(SCC)=C1C#N` (stereo unspecified), the manual score is 0.
For the compound `O=C(O)c1cccc(Nc2nc(N3CCOCC3)nc(N3CCOCC3)n2)c1`, the manual score was 0.
Take `OC(CNCC1CCCO1)Cn1c2ccc(Br)cc2c2cc(Br)ccc21` (stereo unspecified): the manual score is 0.
Turning to `COc1cccc(C(=O)Nc2nc(-c3ccccc3)c(-c3ccccc3)o2)c1`, the manual score is 1 (active).
As to `Cc1c(C(=O)NC(=S)Nc2ccccc2N2CCCC2)cccc1[N+](=O)[O-]`, the manual score was 0.
As for `O=C(NNC(=S)Nc1ccccc1)c1cccc(Br)c1`, the figure is 0.
As for `C#CC(CO)N(CCN(Cc1ccccc1)C(C#C)CO)Cc1ccccc1` (stereo unspecified), the figure is -1 (active); as for `Cc1cc([N+](=O)[O-])ccc1NC(=S)NC(=O)Cc1ccccc1`, 0; as for `CN1C=CC2=C(C#N)C(N)C(C#N)(C#N)[C@H](c3ccccc3)[C@H]2C1` (stereo partly specified), 1.5.
In the case of `CCCN1C(=O)/C(=C/c2ccc(N3CCCC3)c(C)c2)NC1=S` it was 3; in that of `CN(C)CCCNC(=O)c1ccc(-c2nc(-c3ccc(Cl)cc3)cs2)cc1`, 0; in that of `Fc1ccc2nc(-c3ccccc3)nc(SCc3nnc(-c4ccccc4)o3)c2c1`, 1 (active).
On to `CN=C1c2c(-c3ccccc3)c3cc(OC)ccc3n2CCN1C`, for which the manual score was -1 (active).
In the case of `Cc1sc2nc(C3CC3)nc(SCC(=O)N3CC(=O)Nc4ccccc43)c2c1C` it was 0.
In the case of `CC1CCN(c2ncccc2C(=O)O)CC1` it was 0; in that of `COc1ccc(OC)c(C(=O)c2coc3ccc(O)c(CN4CCOCC4)c23)c1`, -1 (active); in that of `C=CCNC(=S)NNC(=O)COc1ccc(Cl)cc1Cl`, 0.
Take `COc1cccc(NC(=O)Nc2cccs2)c1`: the manual score is 1 (active).
As for `C=CCN(CC=C)C(=S)NC(=O)c1ccc(-c2ccccc2)cc1`, the figure is 1 (active); as for `Cc1ccc(OCC(O)Cn2c(=N)n(Cc3ccccc3)c3ccccc32)cc1` (stereo unspecified), -1 (active).
In the case of `CCn1c(=NC(=O)CSC(C)=O)sc2ccccc21` it was 0; in that of `O=C(COc1ccccc1)NC(=S)Nc1ccc2c(c1)Cc1ccccc1-2`, 0; in that of `COc1ccc(OC)c(Nc2ncnc3c2cnn3-c2cccc(C)c2)c1`, 0.
As to `OC(c1ccccc1)C1CN(Cc2ccccc2)CCC1(O)c1ccccc1` (stereo unspecified), the manual score was -1 (active).
In the case of `CCOc1ccc(C(=O)NC(=S)N(Cc2ccccc2)Cc2ccccc2)cc1` it was 1 (active); in that of `O=C(CSc1ccccc1)N(c1ccc(Br)cc1)c1nccs1`, 0.
As for `Cc1cccc(NC(=S)NNC(=O)c2csc3c2CCCC3)c1`, the figure is 1 (active); as for `COc1ccccc1NC(=O)C(=O)NNC(=O)c1ccco1`, 1 (active).
In the case of `CCOC(=O)CSC1=C(C#N)C(=O)NC(c2ccc(OC)c(OC)c2)S1` (stereo unspecified) it was 0; in that of `O=C(Nc1ccc2oc(-c3ccncc3)nc2c1)c1c(F)c(F)c(F)c(F)c1F`, 0; in that of `C=CCn1c(=S)[nH]c2nc3c(cc2c1=O)CCCC3`, 1 (active).
On to `CCCCCCCC1CC(CSC(=N)N)OC1=O` (stereo unspecified), for which the manual score was -1 (active).
As for `CC1CCc2c(sc(NC(=O)C(=O)NCc3ccco3)c2C#N)C1` (stereo unspecified), the manual score was 0.
In the case of `O=C(Nc1cccs1)Nc1c(F)c(F)c(F)c(F)c1F` it was 1 (active).
As for `OC(CN1C2=NCCCN2c2ccccc21)c1ccc(Br)cc1` (stereo unspecified), the figure is -1 (active); as for `CC(Oc1ccc2ccccc2c1)C(=O)NNC(=S)NC(=O)c1ccco1` (stereo unspecified), 1 (active).
In the case of `CCN(CC)CCn1c(=S)[nH]c2cc(Cl)ccc2c1=O` it was 0.
As to `C/C(=N\NC(=S)Nc1cccc(C)c1)c1cccc(N)c1`, the manual score is 0.
As for `CCCn1c(NCc2ccc(N(C)C)cc2)nc2ccccc21`, the figure is -1 (active); as for `Cc1ccc(NC(=O)Cn2cccc2)cc1Cl`, 0.
As to `Cc1ccccc1N=Nc1c(C)[nH]n(C(N)=S)c1=O`, the manual score was 1 (active).
In the case of `CCc1nc(SCc2ccc(F)cc2)[nH]c(=O)c1C#N` it was 3.
In the case of `CCN(CC)c1ccc(C(=O)NC(=S)N2CCN(Cc3ccc4c(c3)OCO4)CC2)cc1` it was 0; in that of `C=CCNC(=O)C1CC(=O)N(c2ccc(OCC(=O)Nc3ccccc3)cc2)C1` (stereo unspecified), 0.
In the case of `O=c1c2cc(Cl)ccc2[nH]c(=S)n1Cc1ccco1` it was 1 (active); in that of `CC1CCCC(NC(=S)NC(=O)c2cncc(Br)c2)C1C` (stereo unspecified), 1 (active); in that of `CCN(CC)C(=O)COc1ccc2oc(C)c(C(=O)OC)c2c1`, 0.
For the compound `CN(C)c1nc2n(c(=O)n1)C(C#N)CS2` (stereo unspecified), the manual score was 0.
In the case of `O=C(c1cc2nc(-c3ccccc3)cc(-c3ccccc3)n2n1)N1CCN(C(=O)c2ccco2)CC1` it was 0.
As for `CCOC(=S)NC(=O)c1sc2ccccc2c1Cl`, the figure is 1 (active).
As for `O=c1c2ccccc2[nH]c(=S)n1C1CCCCC1`, the figure is 0.
For `COc1ccc(NC(=O)Nc2ccccc2C(=O)N2CCCC2)cc1`, the manual score was 1 (active).
As for `CCc1ccc2c(c1)c(N=NC1=NC(=O)CS1)c(O)n2CC`, the figure is 1 (active).
As for `COc1ccc(OCC(=O)NC(=S)Nc2ccc(N3CCOCC3)c(Cl)c2)cc1`, the figure is 0; as for `O=C(NC(=S)Nc1ccccc1N1CCCC1)c1ccc(-c2cccc([N+](=O)[O-])c2)o1`, 0; as for `CC(C)n1c(-c2ccc(C(C)(C)C)cc2)n[nH]c1=S`, 0.
As for `CCCCN(CCCC)c1ccc(C(=O)c2ccccc2C(=O)O)c(O)c1`, the figure is 0.
Turning to `FC(F)(F)c1cccc(NC(=S)NCc2ccccc2)c1`, the manual score was 1 (active).
In the case of `Clc1cccc(-c2ccc(/C=N/n3cnnc3)o2)c1Cl`, the manual score was 0.
